From PubChem BioAssay
Hits are enriched below; roughly 9% of the tested compounds scored in any of these assays.
LMNA splice mod – modulators of lamin A splicing; HeLa LMNA splicing GFP/RFP minigene ratio, 48 h; Potency, µM (highest dose often 46.1 µM), inactives show top-dose ratio change, negative = inhibition, hits mostly inhibitors; actives 0.01% (n = 200,000); active = well fitted inhibition curve with a large enough effect in the signal ratio, with a control signal flat, not every such curve was filed as active; inconclusive = small, poorly fitted or top-dose-only effect, or effect the other way, or a change in a side signal; the % refers to the signal ratio
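Read-out is the ratio of GFP to DsRed2 object intensity, acquired by 488 nm laser-scanning cytometry on HeLa lamin A-EGFP minigene reporter cells. Compound incubation 48 hrs at 37 °C in Opti-MEM with 2% FBS; DMSO 0.5% final.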
IMPase Li inh – cell-permeable IMPase inhibitors with lithium potentiation; CHO-M1 cells, IP1 TR-FRET (IP-One), carbachol + lithium; Potency, µM (top dose mostly 59.4 µM), without a hit: at the top dose activity, negative = IMPase inhibition, most hits filed as inhibitors; AID 1457; actives 0.35% (n = 210,000);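 also: IP1 builds up when IMPase is blocked and the TR-FRET signal falls; plate controls were basal vehicle for no effect and high inhibitor control for full effect; nearly all actives have a fitted effect of over 50% in size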
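Concentration–response in CHO-M1 cells, lithium-potentiated; 30 min at 37C. IP1 detected by competitive TR-FRET after 10 min lysis at RT. Hill-fitted AC50.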
Luc counter – counter-screen: inhibitors of Kinase-Glo firefly luciferase. Kinase-Glo luciferase, ATP luminescence, 8 min. Potency, µM (highest dose often 38.3 µM), for inactives: at the top dose activity change, negative = inhibition, hits mostly inhibitors. actives 0.28% (n = 200,000). AID 1379. Q27757; also: nearly all actives have a fitted effect of over 60% in size
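Kinase-Glo luciferase light output from ATP and luciferin was measured with 10 uM ATP, within the enzyme's linear range. Buffer: 50 mM imidazole pH 7.2, 50 mM KCl, 7 mM MgCl2, 0.01% Tween 20, 0.05% BSA; luminescence read after 8 min at ambient temperature.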
ALDH1A1 inh – ALDH1A1 (human) enzyme inhibition; Purified ALDH1A1, NADH fluorescence, propionaldehyde substrate; Potency, µM (highest dose often 75.3 µM), for the others: at the highest dose activity, negative = inhibition, most hits filed as inhibitors; actives 7.3% (n = 220,000); active = well fitted inhibition curve with a large enough effect, not every such curve was filed as active; inconclusive = small, poorly fitted or top-dose-only effect, or another doubt; inactive = no such curve, though single readings can be large or run the other way;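 also: plate controls were no enzyme wells and a reference inhibitor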
Target sequence (P00352 whole entry, looked up): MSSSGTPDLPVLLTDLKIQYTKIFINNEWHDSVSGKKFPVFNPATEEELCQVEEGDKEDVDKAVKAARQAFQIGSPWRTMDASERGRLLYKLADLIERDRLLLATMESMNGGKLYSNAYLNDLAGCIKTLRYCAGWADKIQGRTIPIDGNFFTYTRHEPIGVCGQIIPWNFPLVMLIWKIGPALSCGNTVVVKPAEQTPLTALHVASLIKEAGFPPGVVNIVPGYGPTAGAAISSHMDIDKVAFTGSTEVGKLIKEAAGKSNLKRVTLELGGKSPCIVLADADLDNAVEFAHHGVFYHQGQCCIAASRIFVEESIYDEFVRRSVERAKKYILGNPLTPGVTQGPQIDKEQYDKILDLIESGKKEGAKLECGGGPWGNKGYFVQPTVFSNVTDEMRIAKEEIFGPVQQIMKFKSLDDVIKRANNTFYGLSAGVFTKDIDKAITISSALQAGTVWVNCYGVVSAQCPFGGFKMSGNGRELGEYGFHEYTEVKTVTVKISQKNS
HPGD inh – HPGD (human) dehydrogenase inhibition. purified HPGD, NADH fluorescence kinetic, PGE2 substrate. Potency, µM, without a hit: at the highest dose activity change, negative = inhibition, usual class: inhibitors. actives 4.3% (n = 150,000). AID 894; active = well fitted inhibition curve with a large enough effect, not every such curve was filed as active; inconclusive = small, poorly fitted or top-dose-only effect, or another doubt; inactive = no such curve, though single readings can be large or run the other way
Target sequence (P15428 whole entry, looked up): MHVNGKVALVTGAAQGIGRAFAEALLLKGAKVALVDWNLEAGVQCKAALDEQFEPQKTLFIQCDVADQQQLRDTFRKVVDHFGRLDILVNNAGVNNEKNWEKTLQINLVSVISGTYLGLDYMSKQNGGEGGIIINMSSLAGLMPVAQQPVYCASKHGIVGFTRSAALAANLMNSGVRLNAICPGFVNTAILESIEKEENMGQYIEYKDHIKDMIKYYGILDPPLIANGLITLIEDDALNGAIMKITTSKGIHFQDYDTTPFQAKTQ
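20 nM HPGD preincubated 15 min at room temperature with compound in 50 mM Tris-HCl pH 8, 0.01% Tween 20. Started with 1 mM NAD+ and 30 uM prostaglandin E2; NADH fluorescence (360/450 nm) read 5 times over 30-s intervals, last minus first.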
* marks the source's active call; other numbers are inactive results; ? = inconclusive; . = no result given; [ ] = dose if it differs, or a comment. Unless noted, calls follow the shape of the dose curve; as a rule, active = well fitted curve in the direction sought with a large enough effect; inconclusive = small, poorly fitted or top-dose-only effect, or another doubt; inactive = no such curve, though single readings can be large; an effect the other way counts as inactive or inconclusive. Unless noted, % is scaled to controls: 0 for no effect and ±100 for the full control effect; potency is read from the fitted curve at half-maximal effect.

SMILES | LMNA splice mod | IMPase Li inh | Luc counter | ALDH1A1 inh | HPGD inh
O=C(CCl)Nc1cc2[nH]c(=O)[nH]c2cc1Br | ? | 0% | 1% | 2µM* | .
N#Cc1cccc(NC(=O)CSc2ccccc2)c1 | 3% | 6%[38.3 µM] | 2% | -11% | -5%
CCCn1c(C)nc2c(NCC(C)(C)CN(C)C)nc(C)nc21 | . | 7% | -3% | 4% | -6%
COc1ccc(CC(=O)Nc2cc(-c3cn4cccnc4n3)ccc2C)cc1OC | 9%[46 µM] | . | . | . | .
CCCn1c(-c2ccc[nH]c2=O)nc2cc(C)c(C)cc21 | . | -10% | -24% | ? | .
CCOC(=O)CNC(=O)CSc1nc(-c2cccc(C)c2)ns1 | 9%[46 µM] | 9% | -3% | 20µM* | .
Cc1ccc(OCC(=O)c2cc(C)c(C)cc2C)c([N+](=O)[O-])n1 | 5% | -4%[38.3 µM] | -2% | 3.5µM* | -20%
CCOC(=O)Cc1csc(NC(=O)c2csc3c2CCCC3)n1 | 3% | 15%[38.3 µM] | -4% | 14µM* | ?
O=C(O)C1Cc2[nH]cnc2C(c2ccc(F)cc2)N1 (stereo not drawn) | -3%[46 µM] | -8% | 3% | ? | .
COc1ccccc1CNc1ccc([N+](=O)[O-])cc1C | . | 26% | -3% | ? | .
CC1CN=C(N(C(=O)Nc2ccccc2)C(C)C)S1 (stereo not drawn) | -5% | -4% | 1% | 4% | -11%
CCCCNC(=O)C1=C(N)C(C(=O)Nc2ccc(C)c(S(=O)(=O)N3CCCCC3)c2)SC1=Nc1ccc(C)cc1C (stereo not drawn) | -11% | 24%[38.3 µM] | 18% | 5% | -10%
COc1ccc2nc(NC(=O)c3ccoc3C)sc2c1 | -4% | 19%[38.3 µM] | 3.2µM* | ? | ?
CCC(c1nnc(SCC(=O)NCCc2ccc(Cl)cc2Cl)o1)N(C)C (stereo not drawn) | 5% | 5%[38.3 µM] | -4% | 16µM* | 14µM*
O=C(Oc1cccc(-n2cnnn2)c1)c1ccccc1Cl | 12%[46 µM] | 1% | -1% | -1% | .
Cn1cc(Br)c(C(=O)Nc2ncc(Br)s2)n1 | ? | -25% | -11% | -12% | .
O=C(Nc1ccccc1C(=O)O)/C(=C/c1ccc([N+](=O)[O-])cc1)NC(=O)c1ccc(Br)o1 | . | -3% | 2% | 10µM* | .
COc1ccc(Cl)cc1N=Nc1ncc[nH]1 | . | -5% | 1% | ? | -13%
O=C(CSc1nnc(COc2cccc3ccccc23)o1)N1c2ccccc2CCc2ccccc21 | 8% | -7%[38.3 µM] | -4% | 22µM* | -2%
COC(=O)CCCC1=CC2=C(c3ccccc3)C(=O)C(C)(OC(=O)C3CCCC3)C(=O)C2=CN1CCCOC(C)C (stereo not drawn) | -14%[9.22 µM] | 4% | -8%[7.66 µM] | ? | -15%
CC1=C(C)CC(C(=O)N2CCN(Cc3ccccc3)CC2)C(C(=O)O)C1 (stereo not drawn) | -6% | 19%[38.3 µM] | 7% | 14µM* | -6%
CC(C)CC(=O)c1c[nH]c(C(=O)NCC2CCCO2)c1 (stereo not drawn) | 0% | -8%[38.3 µM] | 1% | ? | 20µM*
COc1ccccc1N1CCN(C(=O)c2ccc3nc(-c4ccco4)c(-c4ccco4)nc3c2)CC1 | ? | 20% | 1% | 13µM* | -17%
Cn1c(CO)cnc1SCc1ccc([N+](=O)[O-])cc1 | -7% | -3%[38.3 µM] | -6% | 28µM* | -2%
CN(C)c1ccc(CNc2ncc(Br)cc2Br)cc1 | 9% | 11%[38.3 µM] | -2% | 3.2µM* | -21%
SMILES | LMNA splice mod | IMPase Li inh | Luc counter | ALDH1A1 inh | HPGD inh
C=CCN=C1NN=C(c2ccc3c(c2)OCCO3)CS1 | -3%[46 µM] | 19% | 10µM* | 20µM* | .
COc1ccc(C(CC(=O)Nc2ccccc2OC)n2cccc2)cc1 (stereo not drawn) | ? | 8% | -2% | -2% | 25µM*
Cc1cccc(NC(=O)c2ccc([N+](=O)[O-])s2)c1C | ? | 16% | 2% | 0.89µM* | -11%
O=C(Nc1c(C(=O)O)oc2ccc(Br)cc12)c1ccccc1 | 9% | -2%[38.3 µM] | -4% | 28µM* | ?
Cc1cc([N+](=O)[O-])c2c(c1C)C1C=CCC1C(c1ccccn1)N2 (stereo not drawn) | -25%[46 µM] | 8% | -8% | 8.9µM* | .
CCc1cc(C(=O)COc2ccccc2F)c(O)cc1O | ? | 41%[38.3 µM] | 1% | ? | 32µM*
COc1ccccc1NC(=S)N1CCC(NC(=O)c2ccco2)CC1 | . | 7% | 3% | ? | .
Cc1cc(S(=O)(=O)NC2CCCCC2)ccc1-n1cnnn1 | -4%[46 µM] | 6% | 5% | -8% | .
COC(=O)CCCn1c(C)cc(C(=O)CCl)c1C | -11%[9.22 µM] | 5% | -1% | 0.5µM* | .
Cc1cc(Cc2cc(Cc3cc(C)cc(C(C)(C)C)c3O)c(C)cc2C)c(O)c(C(C)(C)C)c1 | . | 3% | 1%[7.66 µM] | 2%[13.5 µM] | -10%
CCc1ccccc1NCC(=O)Nc1ccccc1C(=O)OC | -9% | . | . | ? | .
CCN1C(=O)N[C@@H](CCc2ccccc2)C(C(C)=O)=C1C | -13%[9.22 µM] | -7% | 0%[7.66 µM] | 2%[13.5 µM] | 1%
CCOc1cc2[nH]c(=S)n(CCC(=O)NCc3ccco3)c(=O)c2cc1OCC | . | ? | 0% | 7% | .
COc1cc(C)nc2nc(SCc3ccccc3)nn12 | -3% | 8%[38.3 µM] | -6% | 14µM* | -21%
CCCCCCNC(=O)n1cc(F)c(=O)[nH]c1=O | ? | 3% | 0% | 9% | 0%
CCOC(=O)N1CCC(NC(=O)C2CCN(C(=O)c3cc4oc(C)cc4n3Cc3c(F)cccc3Cl)CC2)CC1 | . | 15% | 1% | 20µM* | .
Cc1[nH]nc2c1C(c1ccc(-c3ccccc3C#N)o1)C(C#N)=C(N)O2 (stereo not drawn) | -20% | . | . | 11µM* | .
O=C(Nc1ccc(Cl)cc1)[C@@H]1[C@@H]2C(=O)N(c3ccc(Cl)cc3Cl)C(=O)[C@@H]2[C@H]2C=CC=NN21 | -10% | 0%[38.3 µM] | -9% | 22µM* | 28µM*
Cn1c(Cc2csc(N)n2)nnc1SCC(=O)NC1CCCCC1 | 13% | 6%[38.3 µM] | -3% | ? | -9%
COc1ccc(Nc2cc(=O)n(C3CCCCC3)c(=O)[nH]2)c(OC)c1 | 8% | -1%[38.3 µM] | -9% | 7.1µM* | -3%
CN(C)S(=O)(=O)c1ccc2c(c1)nc(CCC(=O)Nc1ccc(N3CCOCC3)cc1)n2C | . | 28% | 0% | -1% | .
Cc1ccc(-c2nc(-c3ccccn3)no2)cc1 | -3% | -11%[38.3 µM] | 3.2µM* | 3% | -19%
Cc1ccc2[nH]c(=O)c(CN(Cc3cccs3)Cc3nnnn3CC3CCCO3)cc2c1 (stereo not drawn) | 4% | -5%[38.3 µM] | 1% | 20µM* | -12%
Clc1nssc1=Nc1ccc(Br)cc1 | . | -3% | -2% | 1.8µM* | .
CSc1nc2nc3c(cc2c(=O)n1-c1ccccc1)COC(C)(C)C3 | 20%[46 µM] | 6% | 0% | 14µM* | .
COc1ccc(NC(=O)CCNS(=O)(=O)c2ccc3c(c2)CCCC(=O)N3)cc1 | 5%[46 µM] | . | . | . | .
CCNc1ncc2nc(-c3cc(F)cc(F)c3)c(=O)n(CCc3ccccc3)c2n1 | ? | -17% | . | ? | .
CCOc1cc(CNS(=O)(=O)c2ccc3c(c2)CC(=O)N3C)cc(OCC)c1OCC | 8%[46 µM] | . | . | . | .
Cc1nn(C)cc1/C=N/NC(=S)Nc1ccccc1 | -3% | -12%[38.3 µM] | -14% | 25µM* | 28µM*
